This is an account of results in PubChem BioAssay (EPA / NIEHS).

Read-out in test [1]: Interleukin-8 (IL8), CXCL8 (gene 3576)
As to the kind of experiment: BSK_CASM3C_IL8: BioMAP Diversity Plus: CASM3C Assay for Interleukin-8 (IL8) Biomarker Activity (AID 2283042).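 Also: IL-8 protein level quantified by ELISA.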 Conditions: primary human coronary artery smooth muscle cells; actives raise or lower the signal.

Read-out in test [2]: Human Leukocyte Antigen - DR isotype (HLADR), HLA-DRA (gene 3122)
As to the kind of experiment: BSK_CASM3C_HLADR: BioMAP Diversity Plus: CASM3C Assay for Human Leukocyte Antigen - DR isotype (HLADR) Biomarker Activity (AID 2283043).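 Also: cell-surface HLA-DR protein level quantified by ELISA.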 The note with it: primary human coronary artery smooth muscle cells; actives raise or lower the signal.

Read-out in test [3]: Macrophage colony-stimulating factor (MCSF), CSF1 (gene 1435)
The test is described as follows: BSK_CASM3C_MCSF: BioMAP Diversity Plus: CASM3C Assay for Macrophage colony-stimulating factor (MCSF) Biomarker Activity (AID 2283044).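 Also: M-CSF protein amount quantified by ELISA after 24 h exposure.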 Conditions: primary human coronary artery smooth muscle cells; actives raise or lower the signal.

Read-out in test [4]: Low-density lipoprotein receptor (LDLR), LDLR (gene 3949)
The test is described as follows: BSK_CASM3C_LDLR: BioMAP Diversity Plus: CASM3C Assay for Low-density lipoprotein receptor (LDLR) Biomarker Activity (AID 2283045).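 Also: LDLR protein level on the cell surface quantified by ELISA.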 Conditions: primary human coronary artery smooth muscle cells; actives raise or lower the signal.

Read-out in test [5]: Monocyte Chemoattractant Protein-1 (MCP1), CCL2 (gene 6347)
As to the kind of experiment: BSK_CASM3C_MCP1: BioMAP Diversity Plus: CASM3C Assay for Monocyte Chemoattractant Protein-1 (MCP1) Biomarker Activity (AID 2283046).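 Also: MCP-1 level quantified by ELISA 24 h after dosing.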 Conditions: primary human coronary artery smooth muscle cells; actives raise or lower the signal.

Test [6] can be described thus: BSK_CASM3C_Proliferation: Cell Proliferation Assessment in the BioMAP Diversity Plus: CASM3C Assay (AID 2283047).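 Also: sulforhodamine B total protein stain as relative cell number at 560 nm; sub-confluent cells exposed 48 h before staining; fitted both ways against DMSO so gain or loss of cell number.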 Conditions: primary human coronary artery smooth muscle cells.
Read-out in test [7]: Monokine induced gamma interferon (MIG), CXCL9 (gene 4283)
The test is described as follows: BSK_CASM3C_MIG: BioMAP Diversity Plus: CASM3C Assay for Monokine induced gamma interferon (MIG) Biomarker Activity (AID 2283048).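 Also: MIG protein level measured by ELISA.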 Conditions: primary human coronary artery smooth muscle cells; actives raise or lower the signal.

Read-out in test [8]: serum amyloid A (SAA), SAA1 (gene 6288)
As to the kind of experiment: BSK_CASM3C_SAA: BioMAP Diversity Plus: CASM3C Assay for serum amyloid A (SAA) Biomarker Activity (AID 2283049).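 Also: SAA protein level quantified by ELISA.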 The note with it: primary human coronary artery smooth muscle cells; actives raise or lower the signal.

Test [9] in a line: BSK_CASM3C_SRB: Viability Assessment in the BioMAP Diversity Plus: CASM3C Assay (AID 2283050).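 Also: total protein by SRB staining as cytotoxicity measure in parallel cultures; cells exposed to compound for 24 h.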 Conditions: primary human coronary artery smooth muscle cells.
Read-out in test [10]: Thrombomodulin, THBD (gene 7056)
As to the kind of experiment: BSK_CASM3C_Thrombomodulin: BioMAP Diversity Plus: CASM3C Assay for Thrombomodulin Biomarker Activity (AID 2283051).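 Also: thrombomodulin protein level measured by ELISA 24 h after dosing.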 The note with it: primary human coronary artery smooth muscle cells; actives raise or lower the signal.

Read-out in test [11]: Tissue Factor, F3 (gene 2152)
As to the kind of experiment: BSK_CASM3C_TissueFactor: BioMAP Diversity Plus: CASM3C Assay for Tissue Factor Biomarker Activity (AID 2283052).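 Also: cell surface tissue factor protein level read by ELISA.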 The note with it: primary human coronary artery smooth muscle cells; actives raise or lower the signal.

Read-out in test [12]: Interferon-gamma inducible Protein 10 (IP10), CXCL10 (gene 3627)
As to the kind of experiment: BSK_hDFCGF_IP10: BioMAP Diversity Plus: hDFCGF Assay for Interferon-gamma inducible Protein 10 (IP10) Biomarker Activity (AID 2283053). Conditions: primary human foreskin fibroblasts; actives raise or lower the signal. The procedure, abridged: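 ELISA read-out of IP-10 (CXCL10) from primary human skin fibroblasts, 24 h after compound addition. Gain or loss of signal versus DMSO baseline, bidirectional curve fitting.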

Read-out in test [13]: Urokinase-type plasminogen activator receptor (uPAR), PLAUR (gene 5329)
As to the kind of experiment: BSK_CASM3C_uPAR: BioMAP Diversity Plus: CASM3C Assay for Urokinase-type plasminogen activator receptor (uPAR) Biomarker Activity (AID 2283054).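 Also: cell-surface uPAR protein level quantified by ELISA.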 Conditions: primary human coronary artery smooth muscle cells; actives raise or lower the signal.

Read-out in test [14]: Vascular cell adhesion molecule 1 (VCAM1), VCAM1 (gene 7412)
As to the kind of experiment: BSK_CASM3C_VCAM1: BioMAP Diversity Plus: CASM3C Assay for Vascular cell adhesion molecule 1 (VCAM1) Biomarker Activity (AID 2283055).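 Also: VCAM-1 protein level quantified by ELISA on the cells.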 Conditions: primary human coronary artery smooth muscle cells; actives raise or lower the signal.

Read-out in test [15]: Collagen III, COL3A1 (gene 1281)
The test is described as follows: BSK_hDFCGF_CollagenIII: BioMAP Diversity Plus: hDFCGF Assay for Collagen III Biomarker Activity (AID 2283056). The note with it: primary human foreskin fibroblasts; actives raise or lower the signal. The procedure, abridged: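 Human foreskin primary fibroblasts were exposed to test chemicals for 24 h, after which collagen III was quantified by ELISA. Activity was fitted bidirectionally against DMSO as negative control and baseline.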

Read-out in test [16]: Epidermal growth factor receptor (EGFR), EGFR (gene 1956)
As to the kind of experiment: BSK_hDFCGF_EGFR: BioMAP Diversity Plus: hDFCGF Assay for Epidermal growth factor receptor (EGFR) Biomarker Activity (AID 2283057). Conditions: primary human foreskin fibroblasts; actives raise or lower the signal. The procedure, abridged: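 ELISA readout of EGFR on human dermal fibroblasts (primary foreskin cells), 24 h post-dosing; bidirectional curve fit vs DMSO baseline, gain or loss of signal scored.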

Read-out in test [17]: Interleukin-8 (IL8), CXCL8 (gene 3576)
As to the kind of experiment: BSK_hDFCGF_IL8: BioMAP Diversity Plus: hDFCGF Assay for Interleukin-8 (IL8) Biomarker Activity (AID 2283058). The note with it: primary human foreskin fibroblasts; actives raise or lower the signal. Summed up:
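hDFCGF human dermal fibroblasts; 24 h chemical exposure; IL-8 by ELISA; bidirectional curve fit vs DMSO baseline; gain or loss of signal scored.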

Test [18] can be described thus: BSK_hDFCGF_Proliferation: Cell Proliferation Assessment in the BioMAP Diversity Plus: hDFCGF Assay (AID 2283059).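 Also: curves fitted for both rise and fall of signal versus DMSO baseline.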 The note with it: primary human foreskin fibroblasts. The procedure, abridged: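 Steps: dose primary human dermal fibroblasts (foreskin); […] fix in 10% TCA; stain with 0.1% SRB; read 560 nm; fit gain or loss of signal against DMSO.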
Read-out in test [19]: Macrophage colony-stimulating factor (MCSF), CSF1 (gene 1435)
As to the kind of experiment: BSK_hDFCGF_MCSF: BioMAP Diversity Plus: hDFCGF Assay for Macrophage colony-stimulating factor (MCSF) Biomarker Activity (AID 2283060). Conditions: primary human foreskin fibroblasts; actives raise or lower the signal. The procedure, abridged: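 Human foreskin primary fibroblasts were treated with test chemical for 24 h, and M-CSF was then measured by ELISA. Data were fitted bidirectionally against DMSO as the negative control and activity baseline.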

Test [20] is described as follows: BSK_hDFCGF_SRB: Viability Assessment in the BioMAP Diversity Plus: hDFCGF Assay (AID 2283061).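 Also: cells exposed to compound for 24 h before the read.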 The note with it: primary human foreskin fibroblasts. Summed up:
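Human foreskin primary fibroblasts were treated with compound and assessed 24 h after dosing. Total protein was measured by sulforhodamine B staining (0.1% SRB after 10% TCA fixation, 560 nm read) as a cytotoxicity marker, with bidirectional fitting against DMSO baseline.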

Structures are written as SMILES. Activity calls are given as the source filed them. The calls were made as follows: active = hit-call score of the fitted dose curve at least 0.9, where 1 is the maximum; inactive = score below 0.9.

For `NCc1cccc(C2CCN(C(=O)c3ccc(C#Cc4ccccc4F)o3)CC2)c1`, the AC50 in test [1] was 34.7 µM (active); in test [2], 13.3 µM (active); in test [3], 28.4 µM (active); in test [4], 35.3 µM (active); in test [6], 22.3 µM (active); in test [7], 34 µM (active). Besides, the AC50 in test [8] was 27.7 µM (active); in [9], 16 µM (active); in test [10] it was 4.76 µM (active); in test [12], 8.64 µM (active); in test [13], 30.7 µM (active); in [14] it was 15.9 µM (active). In addition, the AC50 in test [15] is 5.12 µM (active); in test [16] it was 12.6 µM (active); in test [17] it was 11.9 µM (active); in test [18] it was 5.81 µM (active); in test [19], 7.78 µM (active); in test [20], 10.1 µM (active). Further, the outcome in test [5] and in test [11] was inactive.
For `CCCCCCCCOC(=O)c1cc(O)c(O)c(O)c1`, the AC50 in test [1] was 31.7 µM (active); in test [2], 31.9 µM (active); in test [3], 20 µM (active); in test [4], 29.2 µM (active); in [5] it was 27.8 µM (active); in test [6] it was 16.1 µM (active). Besides, the AC50 in test [7] is 31 µM (active); in test [8], 20 µM (active); in [9], 31.3 µM (active); in [10] it was 0.282 µM (active); in [12], 12.7 µM (active); in test [13], 34.2 µM (active). Further, the AC50 in test [14] is 28.2 µM (active); in test [15], 14 µM (active); in test [17], 33.2 µM (active); in test [18], 4.32 µM (active); in test [19], 27.8 µM (active); in test [20] it was 18.5 µM (active). The outcome in test [11] and in [16] was inactive.
In the case of `NC(=O)c1nc(-c2cccc(-c3cc(F)ccc3OCC(F)(F)C(F)(F)F)c2)n[nH]1`, the outcome in [1], in [3], in [4], in test [5], in test [7] and in [8] was inactive. In addition, the outcome in test [9], in test [10], in test [11], in [14] and in test [16] was inactive. The AC50 is 28.7 µM (active) in test [2]; 31.4 µM (active) in [6]; 35 µM (active) in test [12]; 32 µM (active) in [13]; 17.7 µM (active) in test [15]; 39.3 µM (active) in test [17]. Also, the results for the AC50 in test [18], in [19] and in test [20] were 31.1 µM (active), 44 µM (active) and 36.4 µM (active), respectively.
Turning to `O=c1c(-c2ccc(O)cc2)coc2cc(O)cc(O)c12`, the AC50 was 20 µM (active) in [1]; 27.6 µM (active) in [2]; 28.6 µM (active) in test [5]; 11.7 µM (active) in test [6]; 20 µM (active) in test [8]; 20 µM (active) in test [12]. In addition, the AC50 in test [13] is 29.6 µM (active); in test [14] it was 25.7 µM (active); in test [18], 11.7 µM (active); in test [20] it was 14.3 µM (active). Further, the outcome in test [3], in test [4], in test [7], in test [9], in test [11] and in [15] was inactive. Also, the outcome in test [17] and in test [19] was inactive.
As for `O=C(O)c1ccccc1C(=O)OCc1ccccc1`, the result in [1], in test [2], in test [3], in test [4], in [5] and in test [6] was inactive. For the same compound, the result in test [7], in [8], in test [9], in test [10], in [11] and in test [12] was inactive. For the same compound, the result in [13], in [14], in [15], in test [16], in test [17] and in [18] was inactive. Further, the outcome in test [19] and in [20] was inactive.
For `O=C=NCCCCCCN=C=O`, the outcome in test [1], in test [2], in [3], in test [4], in test [5] and in test [6] was inactive. The result in test [7], in test [8], in [9], in test [10], in [11] and in test [12] was inactive. Also, the result in test [13], in [14], in test [15], in test [16], in [17] and in test [18] was inactive. Further, the outcome in test [19] and in [20] was inactive.

A word on the AC50: it is the concentration at which the activity in the assay is half-maximal.
